GDH-TPI inh – inhibits GDH-TPI coupling enzymes, artifact for Mtb FBA screen | hit rate 1.2% among 360,000 | inhibition, % at 4.8 µM | GDH-TPI coupled enzyme counterscreen, NADH absorbance; in the data active = inhibition above about 30%
PrPC surface inh – cell surface PrPC inhibition, primary TR-FRET screen; hit rate 0.43% among 370,000; TR-FRET read-out; P04156; inhibition, % at 13.8 µM; in the data active = inhibition above about 24%
FBA Mtb inh – inhibits M. tuberculosis FBA enzyme; inhibition, % at 1 µM; purified M. tuberculosis FBA, fluorescence read-out; AID 588726; hit rate 2.3% among 360,000; P9WQA3; in the data active = inhibition above about 27%
Target sequence (P9WQA3 whole entry, looked up): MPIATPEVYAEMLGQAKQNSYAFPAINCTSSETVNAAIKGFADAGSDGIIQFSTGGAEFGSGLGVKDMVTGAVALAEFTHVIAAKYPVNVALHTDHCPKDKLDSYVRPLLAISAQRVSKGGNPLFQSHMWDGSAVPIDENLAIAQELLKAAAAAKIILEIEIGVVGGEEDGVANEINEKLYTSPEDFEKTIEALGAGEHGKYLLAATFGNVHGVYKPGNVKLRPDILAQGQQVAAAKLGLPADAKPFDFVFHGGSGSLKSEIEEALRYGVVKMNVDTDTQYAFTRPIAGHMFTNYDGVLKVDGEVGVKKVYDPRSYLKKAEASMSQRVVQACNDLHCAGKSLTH
RecA splice inh – blocks M. tuberculosis RecA intein splicing | hit rate 0.75% among 290,000 | inhibition, % (concentration not given with the values) | cell-free RecA intein splicing, fluorescence | P9WHJ3 | AID 2221; in the data active = inhibition above about 30%
BJeLR viability – BJeLR cell viability loss; AID 1554; hit rate 0.17% among 300,000; inhibition, % (no concentration beside the values); BJeLR (HRASV12) viability, CellTiter-Glo ATP luminescence, 48 h; in the data active = inhibition above about 50%
Hits are given with their value; . = inactive; / = no result given; + = active, no number. Sampled rows, rich in hits. Any-hit rate of the full collection: about 4.2%.

SMILES	GDH-TPI inh	PrPC surface inh	FBA Mtb inh	RecA splice inh	BJeLR viability
CC(=O)Oc1cc2oc(=O)cc(C)c2cc1OC(C)=O	.	.	173	.	.
O=Nc1c(O)ccc2cc(S(=O)(=O)O)ccc12	.	/	.	/	/
O=C(O)c1ccc(NC(=O)c2cccc(S(=O)(=O)Nc3ccc(C(=O)O)cc3)c2)cc1	.	.	.	.	.
CCOC(=O)[C@@]12CCCC3=C1N(CCC3)C(=O)[C@H]2CC(=O)N1CCCCC1	/	.	/	/	/
CCOc1ccc(/C=N/n2nnnc2N)cc1OCC	31	.	.	.	.
COC(=O)N1CCC[C@H]1c1cccc2[nH]cc(C)c12	/	.	/	/	/
C/C(=N\NC(=O)c1ccncc1)c1ccc(N2CCOCC2)cc1	.	.	.	/	/
COCc1cc(C)nc(N2CCNCC2)c1C#N	.	.	.	.	.
COc1cccc(/C=C/C(=O)NCc2ccc(S(N)(=O)=O)cc2)c1	.	.	28	.	.
C=C1C(=O)O[C@@H]2C[C@@H](C)[C@H]3C=CC(=O)[C@]3(O)C[C@@H]12	.	.	.	.	66
O=C(O)c1ccc2c(c1)C(=O)N(c1ccc(Cl)cn1)C2=O	.	.	.	.	.
COc1cc(/C=C2\NC(=O)NC2=O)cc(Br)c1OC	32	.	.	.	.
CN(C)/C=C/C(=O)c1ccc(N2CCN(c3ncc(C(F)(F)F)cc3Cl)CC2)cc1	40	.	.	.	.
Cc1ccc2nc(Nc3nc(-c4ccccc4)cc(=O)[nH]3)nc(C)c2c1	.	.	.	.	.
Cc1cc(/C=N\NC(=O)c2cccs2)c(C)n1-c1ccc2ncccc2c1	37	.	.	.	.
CC(C)CNC(=O)C1CSCCS(=O)(=O)N1Cc1ccc(F)cc1 (centres undefined)	/	.	/	/	/
Cc1cc(C)c([N+](=O)[O-])cc1-c1ccc(/C=N/c2c(-c3ccco3)nc3ccccn23)o1	33	.	.	.	.
O=C(Nc1nc2ncccn2c1-c1ccc(C(F)(F)F)cc1)C1CC1	/	.	/	/	/
CCCCc1cccc2[nH]cc(C)c12	/	.	/	/	/
O=C(NCCc1ccccc1)c1ccc(=O)oc1	75	.	.	.	.
CN(C)c1ccc(/C=N/NC(=O)c2ccn(C)n2)cc1	33	.	.	.	.
CCc1nnc(NC(=O)c2ccc(Br)o2)s1	.	.	.	.	.
O=S(=O)(Nc1nc2ccccc2nc1NCC1CCCO1)c1ccccc1 (centres undefined)	41	.	.	.	.
O=C(NCc1ccco1)c1cc2ccc(O)cc2oc1=O	.	.	+	.	.
O=C1C2C3C=CC(C4CC34)C2C(=O)N1/N=C/c1ccc(-c2ccc(Cl)cc2[N+](=O)[O-])o1 (centres undefined)	37	.	.	.	.
SMILES	GDH-TPI inh	PrPC surface inh	FBA Mtb inh	RecA splice inh	BJeLR viability
CCOC(=O)C(=CNc1ccc(Oc2cccnc2)nc1)C(=O)OCC	36	.	.	.	.
CSc1nnc(-c2cccn(Cc3ccccc3)c2=O)o1	.	.	131	.	.
Cc1cnnn1-c1ccc(C(=O)CCl)cc1	.	.	.	52	.
COc1ccc(/C=N/NC(=O)c2c(C)nc3ccccn23)cc1[N+](=O)[O-]	38	.	.	.	.
COc1cccc(-c2ccc(C#N)c(SCC(=O)NCCc3cccc(Cl)c3)n2)c1	.	.	.	/	.
O=c1c(-c2ccc3c(c2)OCCO3)coc2c(CN3CCOCC3)c(O)ccc12	.	.	.	.	.
C/C(=N\NC(=O)c1nc2ccccn2c1C)c1cc2ccccc2o1	33	.	.	.	.
O=C(O)c1ccc2c(c1)C(=O)N(c1ccc([N+](=O)[O-])cn1)C2=O	36	.	.	.	.
O=C(O)c1ccc2c(c1)C(=O)N(c1ncccn1)C2=O	.	.	.	.	.
CCOC(=O)[C@]12CCCCC/C=C\1N(CCc1ccc(Cl)cc1)C(=O)[C@H]2CC(=O)N1CCN(C(=O)c2ccco2)CC1	/	.	/	/	/
COc1ccccc1-c1nc(C#N)c(N2CCCCCC2)o1	.	.	+	.	.
Cc1ccc2nc(N/N=C/c3ccccc3C#N)nc(-c3ccccc3)c2c1	.	/	.	.	.
Cc1ccc(S(=O)(=O)NCC2CCN(C(=O)C(=O)c3cc4ccccc4o3)CC2)cc1	/	.	/	/	/
C=CCN1C(=O)[C@@H](CC(=O)N2CCCCC2)[C@]2(C(=O)OCC)CCCCC/C=C/12	/	.	/	/	/
Cc1ccc(NC(=O)CCC(=O)N/N=C/c2ccc([N+](=O)[O-])o2)cc1C	.	.	.	.	.
N#Cc1nc(-c2ccc(Cl)cc2)oc1NCc1ccco1	.	.	175	.	.
S=C(Nc1ccccc1)Nc1cccc(Br)c1	.	.	.	.	.
Cn1cccc1C(=O)N1CCN(S(=O)(=O)c2cccs2)CC1	/	.	/	/	/
COC(=O)c1cc(=O)n2c(-c3ccccc3)csc2n1	.	.	.	.	.
Cc1cc(/C=N\NC(=O)COc2cccc3cccnc23)c(C)n1-c1ccc(Br)cc1	.	.	.	.	/
COC(=O)C1=C(C)N(Cc2cccc(C(F)(F)F)c2)C(=NCC2CC2)NC1c1cccc(F)c1 (centres undefined)	/	.	/	/	/
CCc1cc2c(=O)n(-c3ccccc3)c(=S)[nH]c2s1	32	.	.	.	.
CSc1ccc(C2NN=C(c3ccccc3)S2)cc1 (centres undefined)	.	.	46	.	.
CCCCOc1ccccc1C(=O)NNC(=S)NC(=O)c1ccccc1[N+](=O)[O-]	31	.	.	.	.
CC(C)N1CCC(=NNC(=O)c2ccccc2[N+](=O)[O-])CC1	.	.	+	.	.
SMILES	GDH-TPI inh	PrPC surface inh	FBA Mtb inh	RecA splice inh	BJeLR viability
O=[N+]([O-])c1ccc(C=NNc2ccc(S(=O)(=O)O)cc2)cc1	31	.	.	/	/
COc1ccc(-c2nc(C#N)c(N3CCc4ccccc4C3)o2)cc1OC	41	.	150	.	.
O=C(NNC(=O)c1ccc(O)cc1O)c1ccc(-c2ccccc2)cc1	.	.	.	.	.
CCN1C(=O)C2(Nc3ccccc3-c3nc4ccccc4n32)c2cc(OC)ccc21 (centres undefined)	.	.	.	.	.
CCCc1cc(=O)oc2c(CN3CCCC3)c(O)c(Cl)cc12	.	.	+	.	.
CC(=O)Nc1cccc(C(=O)/C=C/c2ccc(F)cc2)c1	.	.	.	.	.
COC(=O)Cc1c(C)c2c(OCc3nn[nH]n3)cc(C)cc2oc1=O	.	.	172	.	.
Cc1ccccc1OCC(=O)Nc1nnc(-c2ccncc2)s1	33	.	.	.	.
COc1ccc(C(=O)O[C@@H]2CCC[C@@]3(C(=O)N(Cc4ccccc4)c4ccccc43)[C@H]2NC(=O)CCc2ccccc2)cc1OC	/	.	/	/	/

Screening data deposited in PubChem BioAssay by several laboratories.
